Results: PubChem BioAssay AID1159580 (chemical genetic matrix, 2015)
Hit rate of the full screen: of about 5,500 compounds, about 2,000 (36%) were called active. Inconclusive results (about 18%) are left out. Rule as the data show it: active = normalized growth mostly below about 0.91 (no sharp cut-off); inconclusive = no clear call, values can overlap the other calls; inactive = mostly above about 0.92. The list shows a part of the results.

Test: chemical genetic growth profiling, strain panel (AID 1159580);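 also: tested at 20 µM; growth read once vehicle control cultures reached saturation at 30 °C; 1 = growth at the plate median or of vehicle wells; lower values mean less growth of the strain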
Details: growth OD

Measured: normalized growth

CC[C@@H](C(=O)O)[C@@H]1O[C@@H]([C@@H](C)[C@H](O)[C@H](C)C(=O)[C@H](CC)[C@H]2O[C@]3(C=C[C@@H](O)[C@]4(CC[C@@](C)(C5CC[C@](O)(CC)[C@H](C)O5)O4)O3)[C@H](C)C[C@@H]2C)[C@@H](C)C[C@H]1C (stereo partly specified)
inactive: S. cerevisiae deletion strains, locus YDL185W, strain tfp1, active compounds read low 0.993 | S. cerevisiae deletion strains, locus YOL012C, strain htz1 0.22
active: S. cerevisiae deletion strains, locus YAL013W, strain DEP1, active compounds read low 0.858 | S. cerevisiae deletion strains, locus YBR021W, strain FUR4, active compounds read low 0.168 | S. cerevisiae deletion strains, locus YBR229C, strain ROT2, active compounds read low 0.405 | S. cerevisiae deletion strains, locus YCL029C, strain bik1, active compounds read low 0.559 | S. cerevisiae deletion strains, locus YDL035C, strain GPR1, active compounds read low 0.478 | S. cerevisiae deletion strains, locus YDL074C, strain BRE1, active compounds read low 0.412 | S. cerevisiae deletion strains, locus YDL101C, strain DUN1, active compounds read low 0.214 | S. cerevisiae deletion strains, locus YDL134C, strain PPH21, active compounds read low 0.313 | S. cerevisiae deletion strains, locus YDL192W, strain arf1, active compounds read low 0.0725 | S. cerevisiae deletion strains, locus YDR101C, strain arx1, active compounds read low 0.569 | S. cerevisiae deletion strains, locus YDR150W, strain NUM1, active compounds read low 0.426 | S. cerevisiae deletion strains, locus YDR162C, strain NBP2, active compounds read low 0.0697 | S. cerevisiae deletion strains, locus YDR318W, strain mcm21, active compounds read low 0.224 | S. cerevisiae deletion strains, locus YDR388W, active compounds read low 0.117 | S. cerevisiae deletion strains, locus YDR502C, strain sam2, active compounds read low 0.317 | S. cerevisiae deletion strains, locus YEL061C, strain CIN8, active compounds read low 0.724 | S. cerevisiae deletion strains, locus YER110C, active compounds read low 0.861 | S. cerevisiae deletion strains, locus YER155C, strain BEM2, active compounds read low 0.796 | S. cerevisiae deletion strains, locus YER167W, strain BCK2, active compounds read low 0.294 | S. cerevisiae deletion strains, locus YGL078C, strain dbp3, active compounds read low 0.378 | S. cerevisiae deletion strains, locus YGL086W, strain mad1, active compounds read low 0.331 | S. cerevisiae deletion strains, locus YGL248W, strain PDE1, active compounds read low 0.282 | S. cerevisiae deletion strains, locus YGR078C, strain PAC10, active compounds read low 0.621 | S. cerevisiae deletion strains, locus YGR135W, strain pre9, active compounds read low 0.781 | S. cerevisiae deletion strains, locus YGR229C, strain SMI1, active compounds read low 0.15 | S. cerevisiae deletion strains, locus YGR252W, strain gcn5, active compounds read low 0.312 | S. cerevisiae deletion strains, locus YHR030C, strain SLT2, active compounds read low 0.142 | S. cerevisiae deletion strains, locus YHR079C, strain IRE1 (second series), active compounds read low 0.39 | S. cerevisiae deletion strains, locus YHR094C, strain hxt1, active compounds read low 0.278 | S. cerevisiae deletion strains, locus YHR129C, strain ARP1, active compounds read low 0.209 | S. cerevisiae deletion strains, locus YHR200W, strain rpn10, active compounds read low 0.691 | S. cerevisiae deletion strains, locus YIL066C, strain RNR3, active compounds read low 0.385 | S. cerevisiae deletion strains, locus YIL073C, strain SPO22, active compounds read low 0.127 | S. cerevisiae deletion strains, locus YIL125W, strain kgd1, active compounds read low 0.12 | S. cerevisiae deletion strains, locus YIR030C, strain dcg1, active compounds read low 0.461 | S. cerevisiae deletion strains, locus YJL095W, strain BCK1, active compounds read low 0.232 | S. cerevisiae deletion strains, locus YJL134W, strain LCB3, active compounds read low 0.244 | S. cerevisiae deletion strains, locus YJL168C, strain set2, active compounds read low 0.448 | S. cerevisiae deletion strains, locus YJL187C, strain SWE1 (second series), active compounds read low 0.287 | S. cerevisiae deletion strains, locus YJR043C, strain POL32, active compounds read low 0.552 | S. cerevisiae deletion strains, locus YJR075W, strain HOC1, active compounds read low 0.6 | S. cerevisiae deletion strains, locus YKL009W, strain mrt4, active compounds read low 0.874 | S. cerevisiae deletion strains, locus YKL068W, active compounds read low 0.257 | S. cerevisiae deletion strains, locus YKL085W, strain MDH1 (second series), active compounds read low 0.164 | S. cerevisiae deletion strains, locus YKL085W, strain MDH1, active compounds read low 0.164 | S. cerevisiae deletion strains, locus YKL190W, strain CNB1, active compounds read low 0.295 | S. cerevisiae deletion strains, locus YKR001C, strain vps1, active compounds read low 0.0696 | S. cerevisiae deletion strains, locus YLR039C, strain RIC1, active compounds read low 0.115 | S. cerevisiae deletion strains, locus YLR058C, strain SHM2, active compounds read low 0.432 | S. cerevisiae deletion strains, locus YLR102C, strain apc9, active compounds read low 0.431 | S. cerevisiae deletion strains, locus YLR262C, strain YPT6, active compounds read low 0.125 | S. cerevisiae deletion strains, locus YLR268W, strain sec22, active compounds read low 0.291 | S. cerevisiae deletion strains, locus YLR330W, strain CHS5, active compounds read low 0.237 | S. cerevisiae deletion strains, locus YLR342W, strain FKS1 (second series), active compounds read low 0.2 | S. cerevisiae deletion strains, locus YLR371W, strain rom2, active compounds read low 0.147 | S. cerevisiae deletion strains, locus YLR418C, strain cdc73, active compounds read low 0.162 | S. cerevisiae deletion strains, locus YML016C, strain PPZ1, active compounds read low 0.402 | S. cerevisiae deletion strains, locus YML032C, strain rad52, active compounds read low 0.586 | S. cerevisiae deletion strains, locus YML124C, strain tub3, active compounds read low 0.385 | S. cerevisiae deletion strains, locus YMR078C, strain ctf18, active compounds read low 0.857 | S. cerevisiae deletion strains, locus YMR223W, strain ubp8, active compounds read low 0.465 | S. cerevisiae deletion strains, locus YMR263W, strain SAP30, active compounds read low 0.763 | S. cerevisiae deletion strains, locus YMR307W, strain GAS1, active compounds read low 0.129 | S. cerevisiae deletion strains, locus YNL067W, strain RPL9B, active compounds read low 0.629 | S. cerevisiae deletion strains, locus YNL128W, strain TEP1, active compounds read low 0.377 | S. cerevisiae deletion strains, locus YNL153C, strain GIM3, active compounds read low 0.31 | S. cerevisiae deletion strains, locus YNL233W, strain BNI4, active compounds read low 0.2 | S. cerevisiae deletion strains, locus YNL250W, strain rad50, active compounds read low 0.262 | S. cerevisiae deletion strains, locus YNL271C, strain bni1, active compounds read low 0.119 | S. cerevisiae deletion strains, locus YNL298W, strain CLA4, active compounds read low 0.111 | S. cerevisiae deletion strains, locus YNL307C, strain MCK1, active compounds read low 0.229 | S. cerevisiae deletion strains, locus YNL322C, strain KRE1, active compounds read low 0.262 | S. cerevisiae deletion strains, locus YNR052C, strain pop2, active compounds read low 0.241 | S. cerevisiae deletion strains, locus YOL006C, strain TOP1, active compounds read low 0.107 | S. cerevisiae deletion strains, locus YOL147C, strain pex11, active compounds read low 0.338 | S. cerevisiae deletion strains, locus YOR061W, strain CKA2, active compounds read low 0.0978 | S. cerevisiae deletion strains, locus YOR069W, strain VPS5, active compounds read low 0.14 | S. cerevisiae deletion strains, locus YOR136W, strain idh2, active compounds read low 0.248 | S. cerevisiae deletion strains, locus YOR144C, strain elg1, active compounds read low 0.425 | S. cerevisiae deletion strains, locus YOR184W, strain ser1, active compounds read low 0.335 | S. cerevisiae deletion strains, locus YOR316C, strain cot1, active compounds read low 0.377 | S. cerevisiae deletion strains, locus YPL055C, strain LGE1, active compounds read low 0.174 | S. cerevisiae deletion strains, locus YPL241C, strain CIN2, active compounds read low 0.648 | S. cerevisiae deletion strains, locus YPR119W, strain clb2, active compounds read low 0.623 | S. cerevisiae deletion strains, locus YPR141C, strain kar3, active compounds read low 0.383 | S. cerevisiae deletion strains, locus YPR163C, strain tif3, active compounds read low 0.134 | S. cerevisiae deletion strains, locus YPR167C, strain met16, active compounds read low 0.427 | S. cerevisiae deletion strains, strain wtn01, active compounds read low 0.245 | S. cerevisiae strains, strain wild type, active compounds read low 0.27
